Data taken from PubChem BioAssay AID1159580 (chemical genetic matrix, 2015).
Where “and” joins values, the source holds several entries; their conditions need not be identical. Equal entries are not always repeated. Out of some 5,500 compounds screened, about 2,000 (36%) were called active. Roughly 18% stayed inconclusive and do not appear here. Cut-off read from the data, not from the text of the source: active = normalized growth mostly below about 0.91 (no sharp cut-off); inconclusive = no clear call, values can overlap the other calls; inactive = mostly above about 0.92. Some of the results follow.

Test: chemical genetic growth profiling, strain panel (AID 1159580);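 note: tested at 20 µM; growth read once vehicle control cultures reached saturation at 30 °C; 1 = growth at the plate median or of vehicle wells; lower values mean less growth of the strain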
Conditions: S. cerevisiae deletion strains, growth OD

Measured: normalized growth

C[C@@H]1O[C@@H](O[C@H]2[C@@H](Oc3cc(O)c4c(c3)O[C@H](c3ccc(O)cc3)CC4=O)O[C@H](CO)[C@@H](O)[C@@H]2O)[C@H](O)[C@H](O)[C@H]1O
inactive: locus YAL013W, strain DEP1, stronger effect = lower value 1 | locus YAL021C, strain ccr4, stronger effect = lower value 0.969 | locus YAL026C, strain drs2, stronger effect = lower value 0.977 | locus YAL030W, strain snc1, stronger effect = lower value 0.956 | locus YBL061C, strain skt5, stronger effect = lower value 0.96 | locus YBR009C, strain hhf1, stronger effect = lower value 0.971 | locus YBR021W, strain FUR4, stronger effect = lower value 1.02 | locus YBR023C, strain chs3, stronger effect = lower value 0.978 | locus YBR171W, strain sec66, stronger effect = lower value 0.977 | locus YBR229C, strain ROT2, stronger effect = lower value 0.956 | locus YBR231C, strain swc5, stronger effect = lower value 0.97 | locus YBR279W, strain paf1, stronger effect = lower value 0.975 | locus YCL011C, strain gbp2, stronger effect = lower value 0.957 | locus YCL016C, strain dcc1, stronger effect = lower value 0.972 | locus YCL029C, strain bik1, stronger effect = lower value 0.991 | locus YCL061C, strain MRC1, stronger effect = lower value 0.985 | locus YCL069W, strain vba3, stronger effect = lower value 0.97 | locus YCR088W, strain abp1, stronger effect = lower value 0.979 | locus YDL005C, strain med2, stronger effect = lower value 0.967 | locus YDL035C, strain GPR1, stronger effect = lower value 0.996 | locus YDL040C, strain nat1, stronger effect = lower value 0.981 | locus YDL074C, strain BRE1, stronger effect = lower value 0.975 | locus YDL101C, strain DUN1, stronger effect = lower value 0.977 | locus YDL134C, strain PPH21, stronger effect = lower value 0.956 | locus YDL185W, strain tfp1, stronger effect = lower value 0.992 | locus YDL192W, strain arf1, stronger effect = lower value 0.995 | locus YDR001C, strain nth1, stronger effect = lower value 0.954 | locus YDR069C, strain doa4, stronger effect = lower value 0.97 | locus YDR101C, strain arx1, stronger effect = lower value 0.997 | locus YDR137W, strain rgp1, stronger effect = lower value 0.983 | locus YDR150W, strain NUM1, stronger effect = lower value 0.977 | locus YDR159W, strain sac3, stronger effect = lower value 0.978 | locus YDR162C, strain NBP2, stronger effect = lower value 0.992 | locus YDR195W, strain ref2 0.956 | locus YDR297W, strain sur2, stronger effect = lower value 0.984 | locus YDR318W, strain mcm21, stronger effect = lower value 0.994 | locus YDR334W, strain swr1, stronger effect = lower value 0.942 | locus YDR335W, strain msn5, stronger effect = lower value 0.969 | locus YDR388W, stronger effect = lower value 1 | locus YDR392W, strain spt3, stronger effect = lower value 0.934 | locus YDR502C, strain sam2, stronger effect = lower value 1 | locus YEL003W, strain gim4, stronger effect = lower value 0.967 | locus YEL037C, strain rad23, stronger effect = lower value 0.966 | locus YEL061C, strain CIN8 (second series), stronger effect = lower value 0.964 | locus YEL061C, strain CIN8, stronger effect = lower value 1 | locus YER015W, strain faa2, stronger effect = lower value 0.959 | locus YER016W, strain bim1, stronger effect = lower value 0.971 | locus YER110C, stronger effect = lower value 0.986 | locus YER111C, strain swi4, stronger effect = lower value 0.983 | locus YER155C, strain BEM2 (second series), stronger effect = lower value 0.972 | locus YER155C, strain BEM2, stronger effect = lower value 1.01 | locus YER167W, strain BCK2, stronger effect = lower value 1 | locus YFR010W, strain ubp6, stronger effect = lower value 0.954 | locus YGL078C, strain dbp3, stronger effect = lower value 0.991 | locus YGL086W, strain mad1, stronger effect = lower value 0.998 | locus YGL167C, strain pmr1, stronger effect = lower value 0.977 | locus YGL173C, strain kem1, stronger effect = lower value 0.946 | locus YGL227W, strain vid30, stronger effect = lower value 0.975 | locus YGL240W, strain doc1, stronger effect = lower value 0.991 | locus YGL248W, strain PDE1, stronger effect = lower value 0.979 | locus YGL253W, strain hxk2, stronger effect = lower value 0.977 | locus YGR078C, strain PAC10, stronger effect = lower value 0.987 | locus YGR135W, strain pre9, stronger effect = lower value 1 | locus YGR229C, strain SMI1, stronger effect = lower value 0.987 | locus YGR252W, strain gcn5, stronger effect = lower value 0.991 | locus YHR013C, strain ard1, stronger effect = lower value 0.943 | locus YHR027C, strain rpn1, stronger effect = lower value 0.959 | locus YHR030C, strain SLT2, stronger effect = lower value 0.99 and 1 | locus YHR079C, strain IRE1 (second series), stronger effect = lower value 0.999 | locus YHR079C, strain IRE1, stronger effect = lower value 0.989 | locus YHR094C, strain hxt1, stronger effect = lower value 0.996 | locus YHR129C, strain ARP1, stronger effect = lower value 0.993 | locus YHR142W, strain chs7, stronger effect = lower value 0.921 | locus YHR200W, strain rpn10, stronger effect = lower value 1 | locus YIL066C, strain RNR3, stronger effect = lower value 0.976 | locus YIL073C, strain SPO22, stronger effect = lower value 0.946 | locus YIL125W, strain kgd1, stronger effect = lower value 0.999 | locus YIR030C, strain dcg1, stronger effect = lower value 0.986 | locus YJL092W, strain hpr5, stronger effect = lower value 0.967 | locus YJL095W, strain BCK1 (second series), stronger effect = lower value 0.968 | locus YJL095W, strain BCK1, stronger effect = lower value 0.998 and 1 | locus YJL115W, strain asf1, stronger effect = lower value 0.938 | locus YJL129C, strain trk1, stronger effect = lower value 0.939 | locus YJL134W, strain LCB3, stronger effect = lower value 0.985 | locus YJL154C, strain vps35, stronger effect = lower value 0.961 | locus YJL164C, strain tpk1, stronger effect = lower value 0.98 | locus YJL166W, strain qcr8, stronger effect = lower value 0.977 | locus YJL168C, strain set2, stronger effect = lower value 1 | locus YJL187C, strain SWE1 (second series), stronger effect = lower value 0.968 | locus YJL187C, strain SWE1, stronger effect = lower value 0.974 | locus YJR043C, strain POL32, stronger effect = lower value 0.995 | locus YJR066W, strain TOR1, stronger effect = lower value 0.926
